The values that follow come from PubChem BioAssay.

SMILES strings stand for the structures. Calls of active or inactive are those of the source. Unless noted, how the calls were made is not given here.

Assay [1] in a line: resazurin metabolic signal in HepG2 cells – cell-based, resazurin fluorescence, 24 h, PK04 Diversity Set, profiling panel (AID 1172). Further: test concentration not given here. The conditions noted are these: HepG2 viability, higher = more signal. On the technique in general: Alamar Blue is a resazurin reagent that responds to reducing activity.
Assay [2] is described as follows: budding yeast growth changes without added modifier – OD600, strain BY4716, 24 h, basal condition, primary screen (AID 1173). The conditions noted are these: S. cerevisiae BY4716 growth, OD600, 24 h; higher = more signal, called active from +8 up or from −8 down.
Assay [3] can be described thus: viability profiling in MM1S myeloma cells – cell-based, resazurin fluorescence, basal, 24 h, PK04 Diversity Set, profiling panel (AID 1174).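 Further: MM1S multiple myeloma cell line; test concentration not given here.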 The following applies: higher = more signal, called active from +8 up or from −8 down.
The target in assay [4] is Dihydroorotate dehydrogenase (quinone), mitochondrial (Plasmodium falciparum (isolate 3D7)) (UniProt Q08210). Briefly: inhibition of P. falciparum DHODH – biochemical, C-terminal His tag, absorbance 600 nm, primary screen (AID 1175).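 Further: recombinant parasite enzyme with a five histidine tag at its C terminus; test concentration not given here.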 The conditions noted are these: PfDHODH enzyme, DCIP absorbance 600 nm; higher = more signal, called active from +8 up or from −8 down.
Dihydroorotate dehydrogenase (quinone), mitochondrial (Plasmodium falciparum (isolate 3D7)), sequence (Q08210 whole entry, looked up): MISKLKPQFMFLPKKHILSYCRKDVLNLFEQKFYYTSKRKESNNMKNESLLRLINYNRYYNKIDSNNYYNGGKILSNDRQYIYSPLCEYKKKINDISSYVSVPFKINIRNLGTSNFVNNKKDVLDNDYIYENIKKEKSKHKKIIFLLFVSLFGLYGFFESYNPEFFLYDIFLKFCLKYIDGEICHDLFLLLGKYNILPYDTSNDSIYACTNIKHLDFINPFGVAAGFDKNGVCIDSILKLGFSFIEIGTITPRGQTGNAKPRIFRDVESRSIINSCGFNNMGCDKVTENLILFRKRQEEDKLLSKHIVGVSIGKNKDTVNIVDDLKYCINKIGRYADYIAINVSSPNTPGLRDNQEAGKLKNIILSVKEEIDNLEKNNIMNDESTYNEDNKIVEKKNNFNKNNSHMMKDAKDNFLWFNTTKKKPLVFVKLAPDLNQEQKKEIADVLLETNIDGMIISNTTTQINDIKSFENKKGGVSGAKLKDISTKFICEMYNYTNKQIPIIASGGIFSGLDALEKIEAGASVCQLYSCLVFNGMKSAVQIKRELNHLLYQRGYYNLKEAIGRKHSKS
Assay [5] in a line: inhibition of PAO1 biofilm formation – strain PAO1, LB-PBS medium, absorbance 600 nm, primary screen (AID 1176). Further: test concentration not given here. The following applies: P. aeruginosa PAO1 growth/biofilm, A600, 12 h; higher = more signal.
Assay [6] in a line: growth modulation of vineyard yeast isolate – strain RM11-1a, OD600, basal, 24 h, primary screen (AID 1177).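 Further: cultures grown under basal conditions with no added stressor; test concentration not given here.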 The following applies: S. cerevisiae RM11-1a growth, OD600, 24 h; higher = more signal, called active from +8 up or from −8 down.
Assay [7] can be described thus: growth of efflux-deficient E. coli DRC39 – strain DRC39, OD650, 24 h, E. coli filamentation inducers, primary screen (AID 1178).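 Further: growth measured as culture turbidity by optical density at 650 nm; test concentration not given here.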 The conditions noted are these: E. coli DRC39 acrAB, higher = more signal, called active from +8 up or from −8 down.
Assay [8] is described as follows: growth of efflux-deficient E. coli DRC39 – strain DRC39, OD650, 48 h, E. coli filamentation inducers, primary screen (AID 1179).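 Further: screen aims at cell division blockers that make cells filament.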 The conditions noted are these: E. coli DRC39 delta-acrAB growth, higher = more signal, called active from +8 up or from −8 down.
Assay [9] is described as follows: viability profiling in RPMI8226 myeloma cells – cell-based, resazurin fluorescence, basal, 24 h, PK04 Diversity Set, profiling panel (AID 1180).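 Further: RPMI8826 multiple myeloma cell line at 5000 cells per well; test concentration not given here.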 The conditions noted are these: higher = more signal.
The target of assay [10] is E3 ubiquitin-protein ligase XIAP (Homo sapiens) (UniProt P98170). Briefly: small molecules binding XIAP protein – biophysical, small-molecule microarray, fluorescence 635 nm, primary screen (AID 1181).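 Further: score merges 667 nm emission and signal to noise over triplicate slides.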 The conditions noted are these: higher = more signal.
E3 ubiquitin-protein ligase XIAP (Homo sapiens), sequence (P98170 whole entry, looked up): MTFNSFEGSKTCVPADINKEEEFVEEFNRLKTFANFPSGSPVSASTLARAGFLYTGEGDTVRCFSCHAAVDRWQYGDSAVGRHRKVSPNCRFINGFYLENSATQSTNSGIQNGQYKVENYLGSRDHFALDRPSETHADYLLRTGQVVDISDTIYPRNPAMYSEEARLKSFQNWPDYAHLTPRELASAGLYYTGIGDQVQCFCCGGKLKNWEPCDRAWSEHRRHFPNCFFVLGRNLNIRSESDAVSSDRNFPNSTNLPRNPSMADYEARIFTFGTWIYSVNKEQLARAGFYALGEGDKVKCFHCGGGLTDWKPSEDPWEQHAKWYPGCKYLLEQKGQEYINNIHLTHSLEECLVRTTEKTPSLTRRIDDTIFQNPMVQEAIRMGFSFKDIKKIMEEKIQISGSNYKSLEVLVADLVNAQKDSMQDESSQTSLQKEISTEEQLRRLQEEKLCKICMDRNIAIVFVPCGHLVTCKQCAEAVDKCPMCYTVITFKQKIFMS

In the case of `C=CCC(OC(C)=O)[C@@H]1[C@@H](N(Cc2ccc(-c3ccccc3)cc2)C(=O)Cc2ccc(OC)cc2)c2cc(OCCCO)ccc2N1C(=O)Cc1ccc2ccccc2c1` (stereo not given in full), the z-score in assay [1] was -0.978; in assay [2] it was -0.34 (inactive); in assay [3], -0.541 (inactive); in assay [5], 0.562 (inactive); in [6] it was -0.726 (inactive); in assay [7], -0.39 (inactive). Moreover, the z-score in assay [8] is -0.851 (inactive); in assay [9] it was -0.798. Besides, the composite z-score in [4] was 0.0513 (inactive); in assay [10], 0.098.

`COCCOC(=O)N1C(=O)[C@@]2(c3cc(C#CCC(C(=O)OC)C(=O)OC)ccc31)[C@H](C(=O)N1CCN(c3ncccn3)CC1)[C@H]1C(=O)O[C@H](c3ccccc3)[C@H](c3ccccc3)N1[C@@H]2c1ccccc1OCCO`: the z-score in assay [1] was -0.354; in assay [2], 1.51 (inactive); in [3] it was -0.0626 (inactive); in assay [5], 3.78 (inactive); in assay [6], 2.75 (inactive); in assay [7] it was 0.284 (inactive). Further, the z-score in assay [8] is 0.0336 (inactive); in assay [9], -0.5. For the same compound, the composite z-score in assay [4] was -1.42 (inactive); in assay [10], -0.0749.

Regarding `O=C1c2ccccc2[C@](Cc2ccccc2I)(C(=O)NCCN2CCOCC2)[C@H](c2ccc(CO)cc2)N1Cc1ccccc1Cl`, the z-score was -0.322 in [1]; -0.935 (inactive) in [2]; 0.618 (inactive) in [3]; 0.916 (inactive) in assay [5]; -0.0576 (inactive) in [6]; 0.768 (inactive) in assay [7]. Besides, the z-score in [8] was -0.108 (inactive); in assay [9] it was 0.304. The results for the composite z-score in assay [4] and in assay [10] were -0.0768 (inactive) and -0.102, respectively.

Take `CC(C)OC(=O)C=C1C[C@@H](c2ccccn2)O[C@@H](c2ccccn2)O1`: the z-score was -0.802 in assay [1]; -1.97 (inactive) in assay [2]; -0.377 (inactive) in [3]; 0.0362 (inactive) in assay [5]; -0.391 (inactive) in assay [6]; -0.471 (inactive) in assay [7]. For the same compound, the figures for the z-score in assay [8] and in assay [9] were 0.115 (inactive) and -0.474, respectively. Also, the composite z-score in assay [4] is 0.409 (inactive); in assay [10] it was 0.462.

`O=C1C2C=CC(C(O)c3cc(C(F)(F)F)cc(C(F)(F)F)c3)N(n3cnnc3)C2C(=O)N1Cc1ccccc1` (stereo not given): the z-score in assay [1] was -0.064; in assay [2] it was -1.01 (inactive); in [3], -0.497 (inactive); in assay [5] it was 0.933 (inactive); in [6] it was 1.09 (inactive); in assay [7], 0.375 (inactive). In addition, the z-score in assay [8] was 0.589 (inactive); in assay [9], -0.394. In addition, the composite z-score in assay [4] is 0.861 (inactive); in assay [10] it was 0.0945.

As to `O=C1[C@@]23C=C(Br)[C@H](C[C@@H]2CCOC3)[C@@]12CO2`, the z-score in assay [1] was 0.165; in assay [2] it was -1.85 (inactive); in assay [3] it was 0.0335 (inactive); in assay [5], 0.261 (inactive); in [6], -0.0503 (inactive); in assay [7], 0.297 (inactive). In addition, the z-score in assay [8] is 0.319 (inactive); in assay [9], 0.428. Besides, the composite z-score in assay [4] was -0.0887 (inactive); in assay [10], 0.188.

Consider `CC(=O)NCCCC[C@@H]1NC(=O)[C@H]2C[C@@H](C(=O)NCCCCCCNC(=O)CS)[C@@H](c3ccc(O)cc3)N2C1=O`, for which the z-score in assay [1] was -0.294; in assay [2], 0.429 (inactive); in assay [3] it was -0.523 (inactive); in assay [5] it was 1.08 (inactive); in [6], 0.518 (inactive); in [7] it was -0.622 (inactive). The z-score in assay [8] was -1.35 (inactive); in [9], -0.803. For the same compound, the composite z-score in assay [4] was 0.761 (inactive); in assay [10] it was 0.125.

Regarding `C=CCN1C(=O)[C@]2(O[C@H](CCn3cc([C@H](O)c4ccccc4)nn3)[C@@H]([Si](C)(C)c3ccc(OC)cc3)[C@@H]2C)c2cc(N3CCC3=O)ccc21`, the z-score was 0.0514 in assay [1]; 0.743 (inactive) in assay [2]; -1.85 (inactive) in assay [3]; 0.0245 (inactive) in assay [5]; 2.44 (inactive) in assay [6]; 0.518 (inactive) in assay [7]. The z-score in assay [8] is -0.0117 (inactive); in assay [9], -1.67. For the same compound, the results for the composite z-score in assay [4] and in assay [10] were 1.04 (inactive) and 0.0623, respectively.

For `CC(C)C(=C=CC[C@@H](O)c1ccc(OCCO)cc1)C[C@@H](O)c1ccccn1`, the z-score in [1] is -0.287; in assay [2], -0.492 (inactive); in assay [3], -0.426 (inactive); in [5], 0.85 (inactive); in assay [6] it was 0.406 (inactive); in assay [7] it was -0.235 (inactive). The results for the z-score in assay [8] and in assay [9] were -0.0608 (inactive) and -0.538, respectively. Moreover, the composite z-score in assay [4] is -11.9 (active); in assay [10], 0.273.

`C=CCNC(=O)[C@@H]1[C@H]2C(=O)O[C@H](c3ccccc3)[C@H](c3ccccc3)N2[C@H](c2ccccc2OCCO)[C@@]12C(=O)N(C(=O)OCCOC)c1ccccc12`: the z-score in [1] is -1.59; in [2], 1.86 (inactive); in assay [3], -1.12 (inactive); in assay [5], 2.26 (inactive); in assay [6], 3.27 (inactive); in [7], 0.0191 (inactive). For the same compound, the z-score in assay [8] was -0.476 (inactive); in [9], -1.65. Further, the composite z-score in [4] was 0.693 (inactive); in assay [10], -0.0559.

In the case of `N#Cc1ccc(NN2C(C(O)C(c3ccccc3)c3ccccc3)C=CC3C(=O)N(c4ccccc4)C(=O)C32)cc1` (stereo not given), the z-score in [1] is -0.554; in [2], 0.551 (inactive); in [3], -1.17 (inactive); in assay [5], 0.35 (inactive); in [6], 0.826 (inactive); in [7] it was -0.135 (inactive). Besides, the z-score is 0.832 (inactive) in [8] and 0.0951 in assay [9]. For the same compound, the composite z-score is 0.0998 (inactive) in assay [4] and 0.0849 in assay [10].

Consider `COCCOC(=O)N1C(=O)[C@@]2(c3cc(C#CC4(O)CCCCCC4)ccc31)[C@H](c1ccccc1OCCO)N1[C@H](c3ccccc3)[C@H](c3ccccc3)OC(=O)[C@H]1[C@@H]2C(=O)N1CCN(c2ncccn2)CC1`, for which the z-score in [1] is -0.645; in assay [2], 1.61 (inactive); in assay [3] it was -0.349 (inactive); in assay [5] it was 2.03 (inactive); in assay [6] it was 2.39 (inactive); in [7] it was 0.0296 (inactive). Besides, the z-score in [8] was 0.946 (inactive); in assay [9], -0.874. For the same compound, the composite z-score in assay [4] is 0.122 (inactive); in assay [10], 0.0774.

Turning to `C=C(COC)/C(=C/C[C@H](OC(C)=O)c1ccc(CO)o1)c1cc(C(=O)OC)ccc1OC`, the z-score in assay [1] was -0.613; in assay [2] it was -0.0209 (inactive); in assay [3] it was -0.891 (inactive); in [5], -0.317 (inactive); in assay [6], -0.253 (inactive); in [7], -1.38 (inactive). The z-score in [8] is -0.816 (inactive); in assay [9], -0.746. Also, the composite z-score was -6.52 (inactive) in assay [4] and 0.0101 in [10].
